An excerpt weighted towards active compounds, which were near 7.4% of everything screened.
Rab9 prom act – qHTS Assay for Rab9 Promoter Activators; 320,000 tested, 2.8% active; Potency, µM (doses to about 9.22 µM), without a hit: top-dose activation, negative = inhibition, most hits filed as activators; Huh7 Rab9 promoter-luciferase reporter, luminescence, 24 h; further: % of control where 0% means no effect; nearly all actives have a fitted effect of over 60% in size
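Using Huh7 cells stably transfected with Rab9 promoter–luciferase, compounds were incubated 24 h at 37 °C, 5% CO2; luciferase luminescence was read 10 min after reagent addition.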
ELG1 genotoxic – qHTS screen for small molecules that induce genotoxicity in human embryonic kidney (HEK293T) cells expressing luciferase-tagged ELG1. 330,000 tested, 1.3% active. HEK293T ELG1-luciferase reporter, luminescence, 16 h. Potency, µM (series often up to 46 µM), for the others: at the highest dose activity change, positive = activation, hits mostly activators; further: % of control where 0% means no effect; nearly all actives have a fitted effect of over 60% in size
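Step 1: seed 2,000 HEK293T ELG1-luciferase cells per well. Step 2: add compound or DMSO, incubate 16 hr at 37 °C. Step 3: ONE-Glo, 30 min at room temperature, read luminescence.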
FLuc counter – qHTS profiling assay for firefly luciferase inhibitor/activator using purifed enzyme and Km concentrations of substrates (counterscreen for miR-21 project). purified FLuc, Km substrates, luminescence inhibition. 360,000 tested, 6.9% active. AID 588342, 2011. Potency, µM (top dose mostly 57.5 µM), without a hit: top-dose activity change, negative = inhibition, most hits filed as inhibitors. Luciferin 4-monooxygenase (Photinus pyralis), P08659;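 further: plate controls were vehicle for no effect and reference inhibitor for full effect; nearly all actives have a fitted effect of over 55% in size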
Target sequence (P08659 whole entry, looked up): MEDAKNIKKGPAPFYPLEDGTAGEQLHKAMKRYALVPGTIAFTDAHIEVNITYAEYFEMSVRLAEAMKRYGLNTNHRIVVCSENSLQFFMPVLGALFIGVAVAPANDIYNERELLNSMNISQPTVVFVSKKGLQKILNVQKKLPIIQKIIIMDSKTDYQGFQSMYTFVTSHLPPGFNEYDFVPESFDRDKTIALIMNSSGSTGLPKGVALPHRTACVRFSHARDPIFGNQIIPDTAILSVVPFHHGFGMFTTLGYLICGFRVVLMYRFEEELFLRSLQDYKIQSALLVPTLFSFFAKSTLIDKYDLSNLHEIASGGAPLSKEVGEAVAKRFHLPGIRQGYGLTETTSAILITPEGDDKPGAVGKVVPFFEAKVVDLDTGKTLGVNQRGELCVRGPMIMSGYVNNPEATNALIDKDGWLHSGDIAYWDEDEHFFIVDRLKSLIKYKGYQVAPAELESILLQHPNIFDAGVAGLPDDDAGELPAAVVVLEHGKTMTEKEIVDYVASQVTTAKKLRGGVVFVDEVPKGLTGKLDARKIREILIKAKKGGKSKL
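Biochemical qHTS of compounds, final roughly 60 µM downward over six points, against 10 nM purified firefly luciferase using Km concentrations of substrates (10 uM D-luciferin, 10 uM ATP) in Tris acetate pH 7.5 buffer; luminescence output.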
NPC1 prom act – qHTS Assay for NPC1 Promoter Activators | Huh7 NPC1 promoter luciferase reporter, 24 h | 320,000 tested, 2.4% active | AID 485313, 2010 | Potency, µM (top dose mostly 9.22 µM), for the others: at the top dose activation, most hits filed as activators; further: % of control where 0% means no effect; nearly all actives have a fitted effect of over 60% in size
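Quantitative HTS used a cell-based reporter: Huh7 cells stably bearing the NPC1 promoter upstream of luciferase were treated with compounds for 24 h, and promoter activation was read as luminescence.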
SMN2 splice up – qHTS Assay for Enhancers of SMN2 Splice Variant Expression; HEK293 SMN2-luciferase splicing reporter, luminescence, 30-36 h; Potency, µM (series often up to 46.1 µM), without a hit: at the top dose activity change, positive = activation, usual class: activators; 210,000 tested, 2.8% active; further: % of control where 0% means no effect; nearly all actives have a fitted effect of over 55% in size
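qHTS luciferase splicing reporter: luminescence rises when SMN2 exon 7 is included in transfected HEK293 cells. Compound exposure lasted 30-36 h at 37C, with 4.5 mM final sodium butyrate as control, followed by a ONE-Glo read.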
* = called active by the depositor; u = inconclusive; x = no result shown; [ ] = dose if it differs, or a comment. The call rests on the fitted dose curve; in most records, active means well fitted curve in the direction sought with a large enough effect; inconclusive means small, poorly fitted or top-dose-only effect, or another doubt; inactive means no such curve, though single readings can be large; an effect the other way counts as inactive or inconclusive. Potency means the concentration at half of the fitted maximal effect.

SMILES | Rab9 prom act | ELG1 genotoxic | FLuc counter | NPC1 prom act | SMN2 splice up
OC1CCN(Cc2ccc(OCc3ccccc3)cc2)CC1 | u | u | 10.7µM* | 2µM* | x
Cn1c(SCC(=O)Nc2ccc(N3CCOCC3)cc2)nnc1-c1ccccc1F | 11.6% | 7.9% | 16.9µM* | 7.4% | x
CC1CCc2c(sc(NC(=O)CSc3nnc(-c4ccccc4)o3)c2C#N)C1 (configuration not stated) | 1.1% | 9.4% | 2.1% | -2.4% | 8.6%
COc1ccc(-c2coc3c2c(C)cc2oc(=O)cc(C)c23)cc1 | x | x | -14.6% | x | 2.0%
Cc1ccc(NC(=O)CCNS(=O)(=O)c2ccc(Br)cc2)cc1S(=O)(=O)N1CCOCC1 | -8.0% | -12.0% | 9.4% | -4.2% | x
Cc1cc(N/N=C/c2ccc(O)c(C)c2O)nc(-c2ccccc2O)n1 | 0.1% | -6.5% | u | -1.4% | -62.8%
CCOC(=O)Cc1csc(NC(=O)c2ccncc2)n1 | -2.7% | -6.3% | -2.6% | 0.3% | -27.4%
Fc1ccccc1C1CC(c2ccco2)=Nc2ccccc2S1 (configuration not stated) | 19.6% | u | 21.3µM* | 30.0% | x
COc1ccc([C@]23Cc4ccccc4C(O2)c2c(c4ccc(OC)cc4oc2=O)O3)cc1 | 2.4%[1.84 µM] | x | 3.09µM* | 18.6%[1.84 µM] | x
Cc1cc(N)ccc1N=Nc1c(C)n(C)n(-c2ccccc2)c1=O | u | u | u | 26.1% | -4.1%[1.84 µM]
CCCCn1c(CNC(=O)c2ccc(OC)cc2)nnc1SCC(=O)Nc1ccc(OC)cc1 | x | x | -6.7% | x | -2.5%
COc1ccc(C(=O)Cn2nnc(-c3cccs3)n2)cc1 | 2.82µM* | 2.6% | 9.53µM* | u | -6.4%
COc1ccc(NC(=O)CSc2nc3ccccc3nc2N2CCCC2)cc1 | -2.7% | -0.5% | -0.6% | -6.9% | x
CC1CC(=O)c2cnc(Nc3ccccc3)nc2C1 (configuration not stated) | 3.55µM* | 5.8µM* | 9.53µM* | 3.16µM* | 11.2µM*
Cc1ccc(Cl)cc1N1CCN(CCCNC(=O)c2ccc3nc(N4CCCCC4)sc3c2)CC1 | x | x | u | x | 25.4%
CCOc1ccc(OCCC(=O)OCC(=O)Nc2ccc(C)c(S(=O)(=O)N3CCCCC3)c2)cc1 | -1.1% | 0.4% | 10.7µM* | -0.7% | x
O=C(Nc1ccc(CN2CCS(=O)(=O)CC2)cc1)c1ccc(C(F)(F)F)cc1 | -25.6% | 8.2% | 16.9µM* | -14.0% | x
CC(C)(C)n1cnc2cc(NCc3cccs3)ccc21 | u | 19.9% | 12µM* | u | 8.91µM*
Cc1cc(C)c(C(=O)CN2C(=O)C(=O)N(C3CCCC3)C2=O)cc1C | -0.2% | 1.5% | -2.4% | 5.6% | x
CC(C)CCNc1ncnc2c1cnn2-c1cccc(Cl)c1 | x | x | 16.9µM* | x | x
Cc1ccc2[nH]c3ccccc3c(=O)c2c1 | 16.8% | 14.4% | 16.9µM* | u | x
CN(C)c1ccc(/C=N/NC(=O)c2ccco2)cc1 | 0.562µM* | 4.11µM* | 2.69µM* | 0.794µM* | 8.91µM*
O=C(Nc1ccc(Br)cc1F)c1ccc2nsnc2c1 | 3.55µM* | 10.3µM* | u | 1.58µM* | x
O=C(Cn1cc2c(n1)CCCC2)Nc1cc(C(F)(F)F)ccc1Cl | x | x | -5.4% | x | -5.6%
O=[N+]([O-])c1cc2c(cc1/C=N/Nc1nc(Nc3ccccc3)nc(N3CCCCC3)n1)OCO2 | 25.0% | 8.6% | 2.13µM* | 18.9% | -5.2%
SMILES | Rab9 prom act | ELG1 genotoxic | FLuc counter | NPC1 prom act | SMN2 splice up
CC(=O)NCCNC(=O)c1ccc(CSc2ccc(Cl)cc2)cc1 | 2.82µM* | u | u | 2.82µM* | 12.6µM*
COc1ccc2cc(-c3ccsc3)ncc2c1 | -0.5% | u | 1.9µM* | u | x
Cc1c(C)c2ccc(OCC(=O)N(C)C)c(C)c2oc1=O | -1.0% | u | -16.5% | -0.8% | u
Cc1c(C(=O)NCCc2ccc3c(c2)OCCO3)oc2ccccc12 | 9.4% | -1.1% | 19µM* | -1.9% | -13.5%
COc1ccc(-c2coc3c2c(C)cc2oc(=O)c(CC(=O)O)c(C)c23)cc1 | x | x | 7.57µM* | x | 15.6%
Cc1[nH]n(-c2ccccc2)c(=O)c1/C=N/NC(=O)COc1ccccc1[N+](=O)[O-] | -8.3% | 9.9% | 21.3µM* | 0.8% | -99.3%
Cc1ccc(OCc2nnc(-c3ccccc3)o2)cc1 | x | x | 16.9µM* | x | 24.8%
Cc1cccc(OCCN2C(=O)c3ccccc3C2=O)c1 | 3.55µM* | u | 23.9µM* | 26.7% | 19.0%
Cc1cc(C(=O)CN2C(=O)c3ccccc3S2(=O)=O)c(C)n1C(C)C | u | 1.6% | x | -3.5% | x
COc1ccc(NC(=O)Cn2c(=O)n(CCCCCC(=O)NCc3ccc4c(c3)OCO4)c(=O)c3sccc32)cc1Cl | x | x | -7.5% | x | -19.0%
CCOc1ccc(NC(=O)c2oc3ccccc3c2NC(=O)c2cc(C)cc(C)c2)cc1 | x | x | 4.0% | x | -9.4%
Cc1cc(C(C)(C)C)cc(C)c1C[n+]1ccc2ccccc2c1 | -23.9%[1.84 µM] | -14.8% | -0.4% | -40.4% | x
C=CCn1c(SCc2ccc(C(=O)Nc3nccs3)cc2)nnc1-c1ccc(C)c(Cl)c1 | -0.6% | -13.7% | 10.7µM* | 1.2% | -97.4%
Cc1cc(N)n(-c2ccc(Cl)cc2)n1 | 1.7% | 3.1% | 2.4% | -2.1% | 11.7%
COc1ccc(N2CCN(C(=O)COC(=O)CCc3ccccc3OC)CC2)cc1 | -2.5% | 10.7% | 4.6% | -2.1% | x
O=C(NCc1ccccc1F)C1CCCN1C(=O)Nc1ccc(Cl)cc1 (configuration not stated) | -2.4% | -3.4% | 0.5% | -1.2% | x
CC1CCCC(C)N1C(=O)c1cc(-c2ccc(Cl)c(Cl)c2)on1 (configuration not stated) | u | 12.9% | 12µM* | u | 26.9%
Cc1ccc(C)c(Nc2nnc(-c3ccc(C)c(S(=O)(=O)N4CCN(C)CC4)c3)c3ccccc23)c1 | x | x | -13.7% | x | -8.4%
COc1cc(OC)cc(-c2cc3ncccc3cn2)c1 | -1.1% | 10.3% | u | 14.4% | x
CC(=O)NCCNC(=O)c1ccc(-n2c(C)ccc2C)cc1 | u | 23.1µM* | -6.5% | 14.1% | x
COC(=O)c1ccc(NC(=O)c2ccc3nc(C)sc3c2)cc1 | 0.708µM* | u | -11.9% | 0.794µM* | x
CCCc1cnc2c(c1SCC(=O)Nc1ccc(C)c(Cl)c1)c(=O)n(C)c(=O)n2C | x | x | -12.2% | x | x
CC(=O)Nc1ccc(NC(=O)COc2ccc3c(c2)CCC3)cc1 | -1.7% | 4.9% | -16.7% | -5.4% | -4.5%

Screening results deposited in PubChem by National Center for Advancing Translational Sciences (NCATS).
